# Several values for one entry are separate records, joined by “and”; a condition that tells them apart may be missing. Equal values may be shown once. A structure can be active in one record and inactive in another. Activity calls are given as the source filed them. How the source made its calls: active means hit-call score of the fitted dose curve at least 0.9, where 1 is the maximum; inactive means score below 0.9.
# Legend:
# [1] = read-out: Monokine induced gamma interferon (MIG), CXCL9 (gene 4283); assay: BSK_KF3CT_MIG: BioMAP Diversity Plus: KF3CT Assay for Monokine induced gamma interferon (MIG) Biomarker Activity (AID 2284248); settings: primary human keratinocytes with fibroblasts
# In short: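 Parallel cultures were stained with SRB (560 nm) to check cytotoxicity. MIG was quantified by ELISA in a primary human skin keratinocyte/fibroblast co-culture 24 h post-dosing, with gain of signal fitted relative to DMSO.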
# [2] = read-out: Vascular cell adhesion molecule 1 (VCAM1), VCAM1 (gene 7412); assay: BSK_BF4T_VCAM1: BioMAP Diversity Plus: BF4T Assay for Vascular cell adhesion molecule 1 (VCAM1) Biomarker Activity (AID 2284249); settings: primary human bronchial epithelial cells with fibroblasts
# In short: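 Human bronchial epithelial cell and dermal fibroblast co-culture exposed 24 h. VCAM-1 measured by ELISA; parallel SRB total-protein staining for cytotoxicity. Fitted in positive direction relative to DMSO.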
# [3] = read-out: Collagen I, COL1A1 (gene 1277); assay: BSK_hDFCGF_CollagenI: BioMAP Diversity Plus: hDFCGF Assay for Collagen I Biomarker Activity (AID 2284250); settings: primary human foreskin fibroblasts
# In short: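 Primary human foreskin fibroblasts (hDFCGF system) exposed to chemical for 24 h; Collagen I measured by ELISA. Activity fitted in the positive direction relative to DMSO baseline, with SRB total-protein staining in parallel cultures for overt cytotoxicity.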
# [4] = read-out: Interferon-inducible T-cell alpha chemoattractant (ITAC), CXCL11 (gene 6373); assay: BSK_hDFCGF_ITAC: BioMAP Diversity Plus: hDFCGF Assay for Interferon-inducible T-cell alpha chemoattractant (ITAC) Biomarker Activity (AID 2284251); settings: primary human foreskin fibroblasts
# In short: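 ELISA readout of I-TAC after 24 h chemical exposure; human dermal foreskin fibroblast primary cells. Positive-direction fitting vs DMSO baseline. Parallel SRB total-protein staining (0.1% SRB after 10% TCA fixation, 560 nm) flags cytotoxicity.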
# [5] = read-out: Plasminogen activator inhibitor-1 (PAI1), SERPINE1 (gene 5054); assay: BSK_KF3CT_PAI1: BioMAP Diversity Plus: KF3CT Assay for Plasminogen activator inhibitor-1 (PAI1) Biomarker Activity (AID 2284252); settings: primary human keratinocytes with fibroblasts
# In short: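 Human primary keratinocyte/foreskin fibroblast co-culture was dosed with compound and sampled at 24 h. PAI-1 was quantified by ELISA, with activity fitted in the positive direction relative to DMSO vehicle as baseline.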
# [6] = read-out: Monocyte Chemoattractant Protein-1 (MCP1), CCL2 (gene 6347); assay: BSK_IMphg_MCP1: BioMAP Diversity Plus: IMphg Assay for Monocyte Chemoattractant Protein-1 (MCP1) Biomarker Activity (AID 2284253); settings: primary human endothelial cells with macrophages
# In short: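 Human venular endothelial cells co-cultured with macrophages; MCP-1 measured by ELISA 24 hours post-dose and fitted against DMSO. Cytotoxicity monitored by SRB total-protein staining in parallel cultures.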
# [7] = read-out: Interleukin-8 (IL8), CXCL8 (gene 3576); assay: BSK_KF3CT_IL8: BioMAP Diversity Plus: KF3CT Assay for Interleukin-8 (IL8) Biomarker Activity (AID 2284254); settings: primary human keratinocytes with fibroblasts
# In short: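 IL-8 by ELISA in primary human skin co-culture (keratinocytes plus fibroblasts) 24 h post-dose, DMSO as baseline. Cytotoxicity assessed in parallel by sulforhodamine B total-protein staining.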
# [8] = read-out: Macrophage Inflammatory Protein-1 Alpha (MIP1a), CCL3 (gene 6348); assay: BSK_IMphg_MIP1a: BioMAP Diversity Plus: IMphg Assay for Macrophage Inflammatory Protein-1 Alpha (MIP1a) Biomarker Activity (AID 2284255); settings: primary human endothelial cells with macrophages
# In short: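 Co-culture of human venular endothelial cells and macrophages exposed to compounds for 24 h; MIP-1a measured by ELISA relative to DMSO. Cytotoxicity assessed in parallel cultures by sulforhodamine B total-protein staining at 560 nm.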
# [9] = read-out: Plasminogen activator inhibitor-1 (PAI1), SERPINE1 (gene 5054); assay: BSK_MyoF_PAI1: BioMAP Diversity Plus: MyoF Assay for Plasminogen activator inhibitor-1 (PAI1) Biomarker Activity (AID 2284256); settings: primary human lung fibroblasts
# In short: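 Human lung fibroblasts (MyoF system) were exposed to test chemicals for 24 h, then PAI-1 was quantified by ELISA. Activity was fitted in the positive (signal-gain) direction relative to DMSO vehicle as baseline.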
# CD69, CD69 (gene 969) = assay: BSK_IMphg_CD69: BioMAP Diversity Plus: IMphg Assay for CD69 Biomarker Activity (AID 2284257); settings: primary human endothelial cells with macrophages
# In short: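 Human venular endothelial cells co-cultured with macrophages; CD69 quantified by ELISA 24 h after compound addition. Activity fitted in the positive direction relative to DMSO baseline; cytotoxicity tracked in parallel cultures via SRB total-protein staining.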
# [10] = read-out: Eotaxin 3, CCL26 (gene 10344); assay: BSK_BF4T_Eotaxin3: BioMAP Diversity Plus: BF4T Assay for Eotaxin 3 Biomarker Activity (AID 2284258); settings: primary human bronchial epithelial cells with fibroblasts
# In short: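 Co-culture of human bronchial epithelial cells and dermal fibroblasts, exposed to chemicals for 24 h versus DMSO. Eotaxin-3 quantified by ELISA; cytotoxicity checked in parallel cultures by sulforhodamine B total-protein staining.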
# [11] = read-out: Monocyte Chemoattractant Protein-1 (MCP1), CCL2 (gene 6347); assay: BSK_BF4T_MCP1: BioMAP Diversity Plus: BF4T Assay for Monocyte Chemoattractant Protein-1 (MCP1) Biomarker Activity (AID 2284259); settings: primary human bronchial epithelial cells with fibroblasts
# In short: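 Co-culture of bronchial epithelial cells and dermal fibroblasts dosed with chemical; MCP-1 measured by ELISA 24 h later. Activity fitted in positive direction versus DMSO; cytotoxicity checked by SRB staining in parallel cultures.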
# [12] = read-out: Intercellular Adhesion Molecule 1 (ICAM1), ICAM1 (gene 3383); assay: BSK_BF4T_ICAM1: BioMAP Diversity Plus: BF4T Assay for Intercellular Adhesion Molecule 1 (ICAM1) Biomarker Activity (AID 2284260); settings: primary human bronchial epithelial cells with fibroblasts
# In short: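 Co-culture of human bronchial epithelial cells and dermal fibroblasts exposed 24 h to chemical; cell-surface ICAM-1 quantified by ELISA. Parallel SRB total-protein staining assessed cytotoxicity; activity fitted relative to DMSO.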
# [13] = read-out: Interleukin-8 (IL8), CXCL8 (gene 3576); assay: BSK_MyoF_IL8: BioMAP Diversity Plus: MyoF Assay for Interleukin-8 (IL8) Biomarker Activity (AID 2284261); settings: primary human lung fibroblasts
# In short: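 IL-8 quantified by ELISA after 24 h compound exposure of primary human lung fibroblasts. SRB staining of parallel cultures flagged cytotoxicity; DMSO served as baseline.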
# CD90, THY1 (gene 7070) = assay: BSK_BF4T_CD90: BioMAP Diversity Plus: BF4T Assay for CD90 Biomarker Activity (AID 2284262); settings: primary human bronchial epithelial cells with fibroblasts
# In short: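 Co-culture of human bronchial epithelial cells and dermal fibroblasts, 24 h compound exposure. Cell-surface CD90 measured by ELISA relative to DMSO; parallel SRB total-protein staining for cytotoxicity.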
# [14] = read-out: Interleukin-8 (IL8), CXCL8 (gene 3576); assay: BSK_BF4T_IL8: BioMAP Diversity Plus: BF4T Assay for Interleukin-8 (IL8) Biomarker Activity (AID 2284263); settings: primary human bronchial epithelial cells with fibroblasts
# In short: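 Human bronchial epithelial cells with dermal fibroblasts co-culture; IL-8 measured by ELISA 24 hours after dosing, fitted vs DMSO. Cytotoxicity tracked in parallel cultures by SRB total-protein staining.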
# [15] = read-out: Interleukin-1 alpha (IL1a), IL1A (gene 3552); assay: BSK_BF4T_IL1a: BioMAP Diversity Plus: BF4T Assay for Interleukin-1 alpha (IL1a) Biomarker Activity (AID 2284264); settings: primary human bronchial epithelial cells with fibroblasts
# In short: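 Human bronchial epithelial cells co-cultured with dermal fibroblasts, dosed and read at 24 h. Secreted/surface IL-1α quantified by ELISA; gain-of-signal fitted relative to DMSO baseline. Parallel SRB total-protein staining tracked cytotoxicity.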
# Decorin, DCN (gene 1634) = assay: BSK_MyoF_Decorin: BioMAP Diversity Plus: MyoF Assay for Decorin Biomarker Activity (AID 2284265); settings: primary human lung fibroblasts
# In short: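 Decorin protein was quantified by ELISA 24 h after chemical addition to primary human lung fibroblasts and analysed as increase over DMSO. Cytotoxicity was tracked in parallel cultures by SRB total-protein staining read at 560 nm.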
# KRT18 (gene 3875) = assay: BSK_BF4T_Keratin818: BioMAP Diversity Plus: BF4T Assay for Keratin 818 Biomarker Activity (AID 2284266); settings: primary human bronchial epithelial cells with fibroblasts
# In short: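 Co-culture of human bronchial epithelial cells and dermal fibroblasts, chemical exposure 24 h. Keratin 8/18 measured by ELISA; positive-direction fit vs DMSO. SRB total protein run in parallel cultures for cytotoxicity.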
# [16] = BSK_MyoF_SRB: Viability Assessment in the BioMAP Diversity Plus: MyoF Assay (AID 2284267); settings: primary human lung fibroblasts;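 further: total protein by SRB absorbance in parallel cultures as cytotoxicity measure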
# In short: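 Human lung fibroblasts dosed with chemical and assessed 24 h later for overt cytotoxicity in parallel cultures. Total protein quantified by sulforhodamine B staining (0.1% SRB after 10% TCA fixation), read at 560 nm, analysed in positive direction versus DMSO baseline.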
compound,measurement,setting,value
CCNS(=O)(=O)C(F)(F)C(F)(F)C(F)(F)C(F)(F)C(F)(F)C(F)(F)C(F)(F)C(F)(F)F,AC50,[1],46 µM (active)
same,outcome,[1],inactive
same,AC50,[2],15.4 µM (active) and 14.3 µM (active)
same,AC50,[3],46.9 µM (active) and 38.3 µM (active)
same,AC50,[4],24.8 µM (active) and 27.5 µM (active)
same,AC50,[5],39.7 µM (active) and 39.3 µM (active)
same,AC50,[6],41.4 µM (active) and 36.9 µM (active)
same,outcome,[7],inactive
same,AC50,[8],35 µM (active)
same,outcome,[8],inactive
same,AC50,[9],58.4 µM (active) and 51.1 µM (active)
same,AC50,"CD69, CD69 (gene 969)",38.4 µM (active) and 39.2 µM (active)
same,AC50,[10],7.65 µM (active) and 6.97 µM (active)
same,AC50,[11],18.6 µM (active) and 22.6 µM (active)
same,AC50,[12],30 µM (active) and 25 µM (active)
same,AC50,[13],41.5 µM (active) and 45.6 µM (active)
same,outcome,"CD90, THY1 (gene 7070)",inactive
same,outcome,[14],inactive
same,AC50,[15],36.5 µM (active) and 44.4 µM (active)
same,AC50,"Decorin, DCN (gene 1634)",40.9 µM (active) and 45.6 µM (active)
same,AC50,KRT18 (gene 3875),15.3 µM (active) and 22.5 µM (active)
same,AC50,[16],48.8 µM (active) and 50.9 µM (active)

# Source: PubChem BioAssay (EPA / NIEHS)
